Experimental data published in PubChem BioAssay AID1010 (Sanford-Burnham Center for Chemical Genomics, 2008).
The whole screen tested about 48,000 compounds, of which about 160 (0.33%) were called active.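 The calls were made as follows: active = survival measured by cellular ATP above 50% at 15 µg/ml in the first screen; inactive = the rest.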 The entries come from a sample that favours actives as a whole.

assay: protection against thapsigargin ER stress killing – CSM14.1 cells, ATP luminescence, primary screen (AID 1010); conditions: CSM14.1 thapsigargin ER stress survival, stronger effect = higher value, screened at 15 µg/mL (by protocol);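 also: cell death triggered by about 15 µM thapsigargin; ATP read 24 h after thapsigargin was added; plate controls were thapsigargin with DMSO for no effect and DMSO without thapsigargin for full effect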

Row | SMILES | relative survival (cellular ATP)
1 | CCOC(=O)c1ccc(NS(=O)(=O)c2cc(C(=O)Nc3ccccc3)ccc2C)cc1 | 4.6% (inactive)
2 | CC(NC(=O)C(F)(Cl)C(F)(F)F)c1ccccc1 (stereo not given) | -2.2% (inactive)
3 | COc1ccc(/C(O)=C2/C(=O)C(=O)N(CCCCCC(=O)O)C2c2ccccc2)cc1 (stereo not given) | 2.4% (inactive)
4 | C=CCc1c(C)nc(-c2ccccc2)nc1Nc1ccc(C(=O)O)cc1 | 0.2% (inactive)
5 | CCN1C(=O)/C(=C\c2ccc(OC)c([N+](=O)[O-])c2)C(C(=O)OC)=C1C | 11.8% (inactive)
6 | CCN(CC)c1ccc(Nc2nc(-c3sc(C)nc3C)cs2)cc1 | 49.2% (inactive)
7 | COc1cccc(OCCOc2ccc(/C=C3/SC(=S)NC3=O)cc2OC)c1 | 10.2% (inactive)
8 | CC(=O)Oc1ccc2occ(C(=O)c3ccc(C)cc3)c2c1 | -6.1% (inactive)
9 | Cc1ccc(C(=O)Nc2ccc(NC(=O)c3ccccc3)cc2)cc1S(=O)(=O)N1CCOCC1 | 5% (inactive)
10 | COc1ccc(NC2SC(=O)NC2=O)cc1 (stereo not given) | 11.7% (inactive)
11 | O=C(Nc1ccc(Cc2ccncc2)cc1)C(c1ccccc1)c1ccccc1 | 43.5% (inactive)
12 | COC(=O)C1=C(C)NC2=C(C(=O)CC(c3ccccc3)C2)C1c1cccc(I)c1 (stereo not given) | 22.6% (inactive)
13 | COc1ccccc1-n1cnc2cc(NC(=O)c3ccccc3)ccc21 | 97.4% (active)
14 | O=C(N/C(=C/c1ccc(-c2cccc(C(F)(F)F)c2)o1)C(=O)N1CCOCC1)c1ccc(Cl)cc1 | 1% (inactive)
15 | CN(C)c1cccc(C(=O)N2CCN(c3cccc(Cl)c3)CC2)c1 | -2.8% (inactive)
16 | O=C1OC(c2ccc(NC(=O)C(F)(F)F)cc2)(c2ccc(NC(=O)C(F)(F)F)cc2)c2ccccc21 | 6.6% (inactive)
17 | CCN(C(=O)c1ccccc1)c1ccccc1 | -4.6% (inactive)
18 | O=S(=O)(O)c1cc(-n2nc3ccc4c(S(=O)(=O)O)cccc4c3n2)ccc1/C=C/c1ccccc1 | 6.1% (inactive)
19 | COc1cc(/C=C2/NC(=S)NC2=O)ccc1OCc1ccccc1Cl | 1.9% (inactive)
20 | Cc1ccc(C(=O)Nc2ccc(Cl)cc2)o1 | 2.1% (inactive)
21 | COc1cc(C2NC(=S)NC(C)=C2C(=O)Nc2ccccc2)ccc1O (stereo not given) | 3.8% (inactive)
22 | COc1ccc(CCN2C(=O)CC(Cc3ccc(Cl)cc3)C2=O)cc1OC (stereo not given) | 10.7% (inactive)
23 | CCN(CC)S(=O)(=O)c1ccc(NC(=O)c2ccc(OC)c(I)c2)cc1 | 0.8% (inactive)
24 | COc1cc(C2Nc3ccc4ccccc4c3C3=C2C(=O)CC(C)(C)C3)c(Br)cc1O (stereo not given) | 1.3% (inactive)
25 | C=CCOc1cccc(/C=N/NS(=O)(=O)c2ccc(Cl)cc2)c1 | 3.1% (inactive)
26 | O=C(CSc1nnc(-c2cccs2)n1-c1ccccc1)c1cccc([N+](=O)[O-])c1 | -3.1% (inactive)
27 | COc1ccc(C2CC(=O)C3=C(C2)Nc2ccccc2NC3c2cccc(Cl)c2)cc1 (stereo not given) | 6.7% (inactive)
28 | CCCCc1ccc(/C=N/Nc2ccc([N+](=O)[O-])cc2)s1 | 5% (inactive)
29 | O=C(COc1ccccc1)Nc1cccc(NC(=O)c2ccco2)c1 | 9% (inactive)
30 | O=S(=O)(/N=C/c1ccccc1)c1cccs1 | 1.2% (inactive)
